TDP1 cell CPT: DT40-hTDP1 cell growth loss with CPT | Potency, µM (series often up to 46.2 µM), inactives show at the highest dose activity change, negative = growth inhibition, usual class: inhibitors | chicken DT40 Tdp1-/-;hTDP1 cells + 20 nM CPT, ATP luminescence, 48 h | hit rate 12% among 420,000; also: potency is read from the fitted curve at half-maximal effect; nearly all actives have a fitted effect of over 55% in size
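Chicken DT40 Tdp1-/- cells stably complemented with human TDP1 were seeded at 400 cells/well in medium containing 20 nM camptothecin, exposed to pin-transferred compounds, and grown at 37 °C for at least 48 hr. Viability was read as ATP luminescence.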
IL-1B inflam inh: inflammasome signaling inhibition, IL-1 beta readout. THP-1 LPS/ATP IL-1B secretion, AlphaLISA, 16 h; hits give low values. activity change, % at 57.5 µM. hit rate 4.7% among 360,000. AID 743279; in the data active = activity change below about -50%; inconclusive = mostly about -30% to -49%
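Secreted IL-1B measured by AlphaLISA bead assay after 16 h compound exposure of THP-1 cells; compounds (final up to 57.5 uM) added 1 h before LPS (250 ng/mL) and ATP (1.25 mM) stimulation; lower signal means less secretion.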
HT1080 IDH1KD tx: kills HT-1080 cells with IDH1 knockdown. HT-1080 IDH1 knockdown viability, ATP luminescence, 48 h. hit rate 2% among 360,000. AID 686971. Potency, µM (highest dose often 46.1 µM), for the others: at the top dose activity, negative = toxicity, hits mostly cytotoxic;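 also: potency is read from the fitted curve at half-maximal effect; 0% = DMSO wells and -100% = cell-free medium wells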
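Cytotoxicity counter-line: IDH1KD HT-1080, 48 h, CellTiter-Glo. Curves classed by r2, magnitude and activity.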
TDP1 cell noCPT: qHTS for Inhibitors of human tyrosyl-DNA phosphodiesterase 1 (TDP1): qHTS in cells in absence of CPT; Potency, µM (highest dose often 46.2 µM), without a hit: at the top dose activity change, negative = growth inhibition, hits mostly inhibitors; DT40 Tdp1-/- hTDP1 cells, no CPT, ATP luminescence, 48 h; hit rate 15% among 420,000; AID 686978, 2013; also: potency is read from the fitted curve at half-maximal effect; nearly all actives have a fitted effect of over 55% in size
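Camptothecin absent (DMSO only). Human TDP1-complemented DT40 knockout cells, 400 cells/well, 37 °C for minimum 48 hr; ATP measured via CellTiter-Glo, 30 min dark incubation, luminescence.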
HT1080-NT tox: kills 2HG-producing HT-1080-NT fibrosarcoma cells; HT-1080-NT fibrosarcoma viability, CellTiter-Glo ATP luminescence, 48 h; Potency, µM (highest dose often 46.1 µM), for inactives: at the top dose activity, negative = less viability, most hits filed as cytotoxic; hit rate 1.6% among 360,000; AID 686970;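 also: NT is the 2HG producing partner of a matched IDH1 knockdown line; potency is read from the fitted curve at half-maximal effect; 0% = DMSO-treated cells and -100% = media-only wells without cells; nearly all actives have a fitted effect of over 55% in size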
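Fibrosarcoma NT cells, 750 per well in 5% FBS RPMI, were exposed to compound for 48 hours. Viability: CellTiter-Glo luminescence.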
12-LOX inh: ALOX12 (human) lipoxygenase inhibition; purified 12hLO, xylenol orange hydroperoxide absorbance; Potency, µM (series often up to 108 µM), inactives show top-dose activity change, negative = inhibition, actives largely listed as inhibitors; hit rate 1.1% among 580,000; AID 1671190; also: potency is read from the fitted curve at half-maximal effect
Target sequence (P18054 whole entry, looked up): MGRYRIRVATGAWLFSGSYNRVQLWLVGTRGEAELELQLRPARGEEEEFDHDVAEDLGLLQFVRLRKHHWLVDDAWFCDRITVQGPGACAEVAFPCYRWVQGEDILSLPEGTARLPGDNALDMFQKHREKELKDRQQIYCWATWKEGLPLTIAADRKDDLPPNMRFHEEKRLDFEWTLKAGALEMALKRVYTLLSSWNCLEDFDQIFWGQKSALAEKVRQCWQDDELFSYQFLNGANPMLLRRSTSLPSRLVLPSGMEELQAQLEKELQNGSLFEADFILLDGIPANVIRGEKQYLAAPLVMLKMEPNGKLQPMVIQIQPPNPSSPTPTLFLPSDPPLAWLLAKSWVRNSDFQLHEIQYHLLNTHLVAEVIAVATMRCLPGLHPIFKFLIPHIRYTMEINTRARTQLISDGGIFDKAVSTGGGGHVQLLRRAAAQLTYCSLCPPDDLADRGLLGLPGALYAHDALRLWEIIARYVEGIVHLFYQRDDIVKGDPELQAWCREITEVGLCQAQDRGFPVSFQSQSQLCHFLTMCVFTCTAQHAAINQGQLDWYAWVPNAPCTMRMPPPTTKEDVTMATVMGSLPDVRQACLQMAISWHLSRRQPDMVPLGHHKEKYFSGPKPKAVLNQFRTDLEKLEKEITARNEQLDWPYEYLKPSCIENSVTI
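Purified human 12hLO (150 nM final) in 25 mM Hepes, 0.01% Triton X-100, pH 7.0 was preincubated 15 min at room temperature with compound. Then 40 uM arachidonic acid was added, 30 min. Hydroperoxide was read by Fe-XO absorbance ratio 573/405 nm.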
Starred values were filed as active, the others as inactive; u = inconclusive; x = not tested or not shown; [ ] = another dose, or the depositor's remark. Many of the other results were omitted from the sample, so hits are more common in it than they were. Unless noted, calls follow the shape of the dose curve; as a rule, active = well fitted curve in the direction sought with a large enough effect; inconclusive = small, poorly fitted or top-dose-only effect, or another doubt; inactive = no such curve, though single readings can be large; an effect the other way counts as inactive or inconclusive. Unless noted, % is scaled to controls: 0 for no effect and ±100 for the full control effect.

SMILES	TDP1 cell CPT	IL-1B inflam inh	HT1080 IDH1KD tx	TDP1 cell noCPT	HT1080-NT tox	12-LOX inh
N#C/C(=C/c1cccc(/C=C(/C#N)c2nc3ccccc3[nH]2)c1)c1nc2ccccc2[nH]1	x	x	x	x	x	-29.0%
CC(/C=C/c1cccc([N+](=O)[O-])c1)=N\NC(=O)c1ccncc1	u	-0.9	0.1%	23.1µM*	1.8%	-2.3%
N#CC1=C(N)Oc2cc3ccccc3cc2C1c1cccs1 (centres undefined)	11.2µM*	0.0	u	11.2µM*	u	u
Cc1ccc(C)c2[nH]c(=O)c(CN(Cc3ccc4c(c3)OCO4)Cc3nnnn3Cc3ccco3)cc12	u	-60.2*	-28.7%	u	u	u
COc1ccc(CNC(=O)C2CCN(S(=O)(=O)c3ccc(N4CCCC4=O)cc3)CC2)cc1	25.9µM*	-3.7	-0.4%	11.6µM*	-1.6%	11.7%
COC(=O)Nc1ccc(S(=O)(=O)NC2CCS(=O)(=O)C2)cc1 (centres undefined)	-5.8%	23.8	10.0%	-17.1%	27.9%	-10.4%
Cc1ccc(NC(=O)Cn2c(=O)oc3cc(S(=O)(=O)N4CCCC4)ccc32)cc1F	-20.7%	x	x	-20.2%	x	-16.8%
CC(=O)c1ccc(-c2cc([C@H]3[C@H]4C=CC[C@@H](C)[C@@H]4C(=O)N3Cc3ccccc3)ccc2F)cc1	14.6µM*	-23.1	u	13µM*	u	0.5%
CC(C)CC(=O)N=Nc1c(O)[nH]c2ccccc12	0.1%	-25.7	17.0%	-6.5%	27.9%	-13.5%
c1csc(CNc2ncncc2-c2ccc3c(c2)OCO3)c1	u	x	x	u	x	28.2µM*
Cc1cccc(Nc2ncnc3ccc(Br)cc23)c1	u	-50.8*	-20.4%	u	-12.1%	2.3%
O=C(CCNS(=O)(=O)c1ccccc1)NCCCSc1ccccc1	7.31µM*	13.1	4.6%	18.4µM*	-1.6%	77.0%
COc1ccc(CC(=O)NCc2ccccc2)cc1	2.59µM*	28.5	8.2µM*	2.91µM*	u	0.0%
Cc1cc2nc(C)n(CCCNC(=O)Nc3ccc(F)cc3)c2cc1C	u	u	-15.6%	23.1µM*	-6.6%	2.8%
COc1ccc(C(=O)N[C@H](C(=O)Nc2cccc(S(=O)(=O)N3CCOCC3)c2)C(C)C)cc1	-27.8%	u	-5.0%	18.4µM*	-2.6%	-21.8%
FC(F)(F)c1cc(-c2ccccc2)nc(SCc2ccncc2)n1	x	x	x	x	x	-2.3%
Cc1ccccc1/C=N/NC(=O)Cn1cnc([N+](=O)[O-])n1	-10.5%	20.1	0.7%	3.1%	1.7%	6.1%
CCN1CCN(CCCNC(=O)c2ccc3nc(Cc4ccccc4)oc3c2)CC1	9.2%	x	x	21.7%	x	-24.5%
O=c1oc2ccccc2cc1-c1csc(NN=C2CCCCC2)n1	u	-11.5	-17.9%	18.4µM*	u	3.0%
O=C(C[C@@H]1C/C=C\CCC(=O)OC[C@H](Cc2ccccc2)NC1=O)N[C@@H](CO)Cc1ccccc1	u	-3.7	9.3%	u	17.5%	-7.0%
COc1ccc(CCCNC(=O)C2CCC(=O)N(CCc3cccc(F)c3)C2)cc1 (centres undefined)	23.1µM*	0.6	-0.6%	u	1.4%	2.4%
O=C(Nc1ccccc1N1CCCCC1)c1cccc(OC(F)F)c1	u	3.5	-6.7%	u	-2.1%	-1.4%
O=C(CC1CCCN(c2cnn(CC3CC3)c(=O)c2)C1)NCCN1CCCCC1 (centres undefined)	x	x	x	x	x	25.9%
Cc1ccccc1-c1nccc(-n2ccnc2)n1	1.6%	x	x	0.7%	x	7.94µM*
Cc1c(C(=O)NCCCN2CCCCC2)oc2ccc3c(c12)C(O)CC1(CCCCC1)O3 (centres undefined)	u	-3.6	3.1%	16.4µM*	1.7%	0.0%
COc1ccccc1C(=O)N1CCN(c2oc(-c3cccc(Cl)c3)nc2C#N)CC1	x	x	x	x	x	5.1%

Bioassay records (PubChem)
